The list is not random: actives were taken first. Their share in the collection is about 1.6%.
eIF4H FP inh: human eIF4H binding inhibitors, primary screen, translation initiation inhibitor project, biochemical, uHTS, fluorescence polarization. Eukaryotic translation initiation factor 4H (Homo sapiens), Q15056. eIF4H fluorescence polarization binding assay. inhibition, % at 35 µM. 290,000 tested, 0.94% active;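 also: calls also rest on retests at 20 µM and on dose response follow-up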
PERK inh: block of dimerizer-induced PERK translation repression, primary screen, PERK inhibitor project, CHO PERK-DD cells, SEAP luminescence, HTS; Eukaryotic translation initiation factor 2-alpha kinase 3 (Homo sapiens), Q9NZJ5; 220,000 tested, 0.17% active; AID 1416, 2008; CHO PERK-DD fusion, SEAP luminescence translation reporter; inhibition, % at 5.6 µM;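 active = inhibition above the mean inhibition of all tested compounds plus 3 SD, set separately per screening campaign, cut at about 2.9% in these data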;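 also: PERK kinase domain activated by AP20187 dimerizer at 100 nM; 0% = DMSO with dimerizer and 100% = rapamycin at 8.4 µM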
PABP FP inh: PABP poly(A) RNA binding inhibitors, primary screen, biochemical, fluorescence polarization, uHTS; Polyadenylate-binding protein 1 (Homo sapiens), P11940; inhibition, % at 35 µM; 290,000 tested, 1% active;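 also: calls also rest on retests at 20 µM and on dose response follow-up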
eIF4E-4G inh: eIF4E–eIF4G protein interaction inhibitors, primary screen, biochemical, uHTS, TR-FRET, eIF4GI fragment. Eukaryotic translation initiation factor 4E (Mus musculus) + Eukaryotic translation …. TR-FRET eIF4E-eIF4GI(517-606) binding, 2 h. inhibition, % at 21.7 µM. 220,000 tested, 0.37% active;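 active = inhibition above about 30%, limit read from the data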;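 also: 0% = full FRET control wells and 100% = background wells lacking eIF4GI fragment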
MLLE-PAM2 inh: inhibitors of PABP1 MLLE–PAM2 peptide binding, primary screen, biochemical, fluorescence polarization, FITC-PAM2, GST-MLLE; Polyadenylate-binding protein 1 (Homo sapiens), P11940; inhibition, % at 20 µM; 360,000 tested, 0.36% active; AID 588489, 2011; in the data active = inhibition above about 35%, passing the limit was not always enough;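 also: plate controls were DMSO wells with GST-MLLE for no effect and wells lacking GST-MLLE protein for full effect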
The depositor's hits bear a star; ? = inconclusive; . = no result shown; ! = not active in a repeat. Unless noted, no rule for the calls is given here.

SMILES	eIF4H FP inh	PERK inh	PABP FP inh	eIF4E-4G inh	MLLE-PAM2 inh
Cc1ccc(-c2csc3nc(C(C)C)oc(=O)c23)c(C)c1	-6	0	2	-3	5
CCn1c(C)[n+](CCOC(C)=O)c2cc(Cl)c(Cl)cc21	0	0	62*	3	-128
Cc1ccoc1C(=O)NCCNC(=O)c1occc1C	.	.	.	.	4
CCOC(=O)c1sc(=S)n(C)c1NC(=O)c1ccc(OC)cc1	-9	1	1	7	31
Cc1[nH]c2ccccc2c1SCC(=O)O	-7	1	-10	5	8
Cc1cccc(NC(=S)Nc2cccc(C(F)(F)F)c2)n1	-9	0	-3	-16	14
O=C(NC(=S)Nc1ncccn1)c1ccccc1Cl	2	0	-8	1	41*
Cc1ccccc1NC(=O)Cc1nc(COC(=O)CCC(=O)c2ccccc2)cs1	.	.	.	.	9
COc1ccc(-c2cc(C(=O)N3CCCC3)c3ccccc3n2)cc1	.	.	.	.	-12
COc1cccc2c1C(CO)N1C(C#N)C3CC(C(=O)O)C(C1C2)N3C (stereo not drawn)	-9	3.7*	-8	5	16
O=C(CSc1n[nH]c(-c2cccnc2)n1)Nc1ccccc1[N+](=O)[O-]	-7	.	7	.	-12
CCCCC(=O)NC(=S)Nc1nnn(CCC)n1	-5	0	-8	-3	20
CN1CCC(N(C)C(=O)c2sc3cc(F)ccc3c2Cl)CC1	1	1	-15	2	18
COc1ccc(C(=O)CSc2n[nH]c(-c3ccco3)n2)cc1	71*	0	65*	3	2
CCc1cc(=O)oc2c(CNCc3c(F)cccc3Cl)c(O)ccc12	-3	.	-6	.	-17
O=C1CN(C(=O)/C=C/c2ccco2)c2ccccc2N1	71*	0	14	13	-16
COCCN1CN(S(=O)(=O)c2ccccc2)c2nc3ccccc3nc21	-14	0	1	11	37*
CCCCn1c(-c2cccnc2)nc2cc3[nH]c(=O)c(C(C)C)nc3cc21	76	.	36*	.	-30
Cc1cc(C)nc(N/N=C/c2cc3c(cc2[N+](=O)[O-])OCO3)n1	55*	2	11*	-2	8
COc1ccc(CNC(=O)c2ccc(-c3ccccc3)cc2)cc1OC	-3	1	-3	1	-6
COc1cc(OC)cc(C(=O)NCC(=O)N2CCN(Cc3ccccc3)CC2)c1	.	.	.	.	-4
O=C(CCNS(=O)(=O)c1ccccc1C(F)(F)F)NC1CCCCCC1	.	.	.	.	0
Cc1cc2oc(=O)cc(CN3CCOCC3)c2cc1C	-3	0	-2	4	-8
CCN(CC)S(=O)(=O)c1ccc(N2CCOCC2)c(NC(=O)COc2ccccc2C#N)c1	-7	0	2	0	2
CCCCc1c(C)nc2ccc(C(=O)OCC)cc2c1Cl	3	1	120*	2	-7
SMILES	eIF4H FP inh	PERK inh	PABP FP inh	eIF4E-4G inh	MLLE-PAM2 inh
O=C(O)c1cccc(N/N=C/c2ccc(OC(F)(F)F)cc2)c1	-2	.	-1	.	16
CN(C)c1ccc(N=Nc2ccc(C(=O)O)cc2)cc1	70*	.	64*	.	-16
COc1ccc(OC)c(NC(=O)C2CCCNC2=O)c1 (stereo not drawn)	6	0	-1	-9	17
FC(F)(F)c1cccc(NC(=S)NNC(=S)NCc2ccccc2)c1	17	0	5	-3	41*
S=C(NC1CCCCC1)NN1CCCCCC1	.	.	.	.	-33
O=Cc1ccc(-c2ccc(Cl)cc2Cl)[nH]1	-2	4.2*	2	-2	-14
Cc1ccc(C)c(NS(=O)(=O)c2ccc(NC(=O)CSc3ccc(Cl)cc3)cc2)c1	-6	1	-5	-2	5
CC(/C=C\c1cccnc1)=C/C(=O)O	73*!	0	8	3	5
CCOC(=O)N1CCN(C(=O)COc2ccc(S(=O)(=O)NC3CCCCC3)cc2C)CC1	-2	0	-6	7	4
